From paper PMC5515408, “Sequence-specific DNA binding by MYC/MAX to low-affinity non-E-box motifs”
Over roughly 5,000 sequences, “log2 normalized fluorescence” has its median near 0.089; the highest 2% begin near 0.81. The list comes from a sample in which the highest values are over-represented; it also holds similar and randomly drawn sequences.

What follows are sequences tested against MYC (p64);MAX (p21), in MYC:MAX (human;human, UniProt P01106-1;P61244-2 1-439;1-151, |) (assay: protein-binding microarray (anti-MAX antibody); PBM: 15 mM Tris-HCl pH 7.5, 100 mM KCl, 0.075% NP40, 7.5 mM beta-mercaptoethanol, 375 ng/ul BSA, 8 ng/ul poly(dA-dT):(dA-dT), 550 ng complex, 60 min, room tempe; high values mean tight binding). Details: protein: recombinant;recombinant; tags: 6xHis;6xHis; copies: 1;1; label: 3' end of printed strand (linker) attached to glass slide; dsDNA, one strand shown.
MYC (p64);MAX (p21), in MYC:MAX, sequence (P01106 16-454, chain 1 of 2): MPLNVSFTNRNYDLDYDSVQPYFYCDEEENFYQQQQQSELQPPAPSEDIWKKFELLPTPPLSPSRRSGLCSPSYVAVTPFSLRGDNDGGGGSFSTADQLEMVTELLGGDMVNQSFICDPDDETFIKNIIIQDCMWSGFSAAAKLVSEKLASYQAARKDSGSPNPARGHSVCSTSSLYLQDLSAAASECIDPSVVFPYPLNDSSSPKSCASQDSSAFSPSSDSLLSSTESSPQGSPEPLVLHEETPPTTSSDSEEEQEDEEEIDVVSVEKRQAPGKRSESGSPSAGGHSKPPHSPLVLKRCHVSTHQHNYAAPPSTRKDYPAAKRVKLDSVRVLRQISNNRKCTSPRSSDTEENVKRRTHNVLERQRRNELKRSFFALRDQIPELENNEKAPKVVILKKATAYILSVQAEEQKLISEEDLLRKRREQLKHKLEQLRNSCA
MYC (p64);MAX (p21), in MYC:MAX, sequence (P61244 other isoform, or with tags, fused parts or gaps |, chain 2 of 2): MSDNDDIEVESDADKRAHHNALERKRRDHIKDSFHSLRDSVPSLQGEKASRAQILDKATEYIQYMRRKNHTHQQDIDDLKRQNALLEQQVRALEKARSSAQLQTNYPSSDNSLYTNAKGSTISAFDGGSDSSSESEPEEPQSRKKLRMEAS
Outline: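 Recombinant His-tagged human MYC:MAX or MAX:MAX dimers (550 ng, expressed in E. coli) were incubated for 60 min at room temperature in Tris-KCl buffer, pH 7.5, with NP40, BSA and poly(dA-dT) competitor. The custom Agilent glass array held ~5000 unique 12-nt sequences, each spotted in triplicate and made double-stranded by primer extension. Bound protein was detected with anti-MAX and secondary antibodies and scanned at 543 nm. Binding is reported as log2 normalized fluorescence.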
For “CCGGCTAATACGTGGTGTTAATAGCTAAGATTACTATATCGACG”, the binding signal was 0.417 log2 normalized fluorescence. For “CCGGCGCGCACGTGGTATTAATAGCTAAGATTACTATATCGACG”, the binding signal was 0.813 log2 normalized fluorescence. With “CCGGCTGACTCGTGGCATTAATAGCTAAGATTACTATATCGACG” the binding signal was 0.584 log2 normalized fluorescence. For “CCGGCTGGCACGAGGTTTTAATAGCTAAGATTACTATATCGACG”, the binding signal was 0.697 log2 normalized fluorescence. With “CCGGCTGAGTTGTGGTATTAATAGCTAAGATTACTATATCGACG” the binding signal was 0.0821 log2 normalized fluorescence. “CCGGCTGAACCGCGGTATTAATAGCTAAGATTACTATATCGACG” was tested, and the binding signal was 0.103 log2 normalized fluorescence. In the case of “CCGGCTGATGTATCGTATTAATAGCTAAGATTACTATATCGACG”, the binding signal is reported as 0.124 log2 normalized fluorescence. In the case of “CCGGCTCACACGTGTTATTAATAGCTAAGATTACTATATCGACG”, the binding signal is reported as 0.827 log2 normalized fluorescence. “CCGGCCGTCACGTGGTATTAATAGCTAAGATTACTATATCGACG” was tested, and the binding signal was 0.809 log2 normalized fluorescence. “CCGGCTGACCAAGTGTATTAATAGCTAAGATTACTATATCGACG” was tested, and the binding signal was 0.214 log2 normalized fluorescence. For “CCGGCCGACACGTTGTATTAATAGCTAAGATTACTATATCGACG”, the binding signal was 0.656 log2 normalized fluorescence. “CCGGCTGAAACACAGTATTAATAGCTAAGATTACTATATCGACG” was tested, and the binding signal was 0.249 log2 normalized fluorescence. In the case of “CCGGCTGAGGTGACGTATTAATAGCTAAGATTACTATATCGACG”, the binding signal is reported as 0.0346 log2 normalized fluorescence. In the case of “CCGGCTGACATGTGGTTTTAATAGCTAAGATTACTATATCGACG”, the binding signal is reported as 0.359 log2 normalized fluorescence. For “CCGGCTTACACGTGGCGTTAATAGCTAAGATTACTATATCGACG”, the binding signal was 0.878 log2 normalized fluorescence. “CCGGCTGACACGTGAGATTAATAGCTAAGATTACTATATCGACG” was tested, and the binding signal was 0.826 log2 normalized fluorescence. “CCGGCAAACACGATGTTTTAATAGCTAAGATTACTATATCGACG” was tested, and the binding signal was 0.827 log2 normalized fluorescence. For “CCGGCTGATAACAGGTATTAATAGCTAAGATTACTATATCGACG”, the binding signal was -0.0157 log2 normalized fluorescence. “CCGGCTGATCGCTTGTATTAATAGCTAAGATTACTATATCGACG” was tested, and the binding signal was -0.00084 log2 normalized fluorescence. In the case of “CCGGCTGAGTTTCCGTATTAATAGCTAAGATTACTATATCGACG”, the binding signal is reported as -0.0243 log2 normalized fluorescence. In the case of “CCGGCTGAAAGGCCGTATTAATAGCTAAGATTACTATATCGACG”, the binding signal is reported as 0.17 log2 normalized fluorescence. For “CCGGCGCTCACGTGGTATTAATAGCTAAGATTACTATATCGACG”, the binding signal was 0.815 log2 normalized fluorescence. For “CCGGCTGAACGCGTGTATTAATAGCTAAGATTACTATATCGACG”, the binding signal was 0.587 log2 normalized fluorescence. “CCGGCTGAAAGAGAGTATTAATAGCTAAGATTACTATATCGACG” was tested, and the binding signal was -0.0282 log2 normalized fluorescence. “CCGGCTGACGACAAGTATTAATAGCTAAGATTACTATATCGACG” was tested, and the binding signal was 0.0769 log2 normalized fluorescence. For “CCGGCCGACACGTGGAATTAATAGCTAAGATTACTATATCGACG”, the binding signal was 0.832 log2 normalized fluorescence. With “CCGGCCTGCACGTGGTATTAATAGCTAAGATTACTATATCGACG” the binding signal was 0.875 log2 normalized fluorescence. With “CCGGCGTCCACGTGGTATTAATAGCTAAGATTACTATATCGACG” the binding signal was 0.808 log2 normalized fluorescence. For “CCGGCCGACACGCGGTATTAATAGCTAAGATTACTATATCGACG”, the binding signal was 0.697 log2 normalized fluorescence.
